Measured values as given in PubChem BioAssay AID1529 (NMMLSC, 2009).
About 4,200 (1.4%) of roughly 290,000 compounds were called active. This is one part of a sample in which actives are shown more often than they occur. A number with no mark means an inactive call.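 How the source made its calls: active means binding response more than 3 SD above or below the average of its plate-row segment, actives on both sides; inconclusive means wells at one plate position flagged as instrument error; inactive means the rest.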

Target: Mitogen-activated protein kinase kinase kinase 3 (Homo sapiens) (UniProt Q99759)
Test: compounds raising or lowering MEK5 association with MEKK3 PB1 – biochemical, wildtype MEKK3, multiplex bead flow cytometry, Alexa488-MEK5, primary screen (AID 1529);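 further: Alexa488 bead fluorescence after subtracting the streptavidin-only scavenger bead signal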
Conditions: bead-based flow cytometry, Alexa488-MEK5 binding to MEKK3; at 10 µM; actives lie on both sides; 0 = blocked by unlabeled MEK5, 100 = vehicle

Chain of Mitogen-activated protein kinase kinase kinase 3 (Homo sapiens) (Q99759 whole entry, looked up): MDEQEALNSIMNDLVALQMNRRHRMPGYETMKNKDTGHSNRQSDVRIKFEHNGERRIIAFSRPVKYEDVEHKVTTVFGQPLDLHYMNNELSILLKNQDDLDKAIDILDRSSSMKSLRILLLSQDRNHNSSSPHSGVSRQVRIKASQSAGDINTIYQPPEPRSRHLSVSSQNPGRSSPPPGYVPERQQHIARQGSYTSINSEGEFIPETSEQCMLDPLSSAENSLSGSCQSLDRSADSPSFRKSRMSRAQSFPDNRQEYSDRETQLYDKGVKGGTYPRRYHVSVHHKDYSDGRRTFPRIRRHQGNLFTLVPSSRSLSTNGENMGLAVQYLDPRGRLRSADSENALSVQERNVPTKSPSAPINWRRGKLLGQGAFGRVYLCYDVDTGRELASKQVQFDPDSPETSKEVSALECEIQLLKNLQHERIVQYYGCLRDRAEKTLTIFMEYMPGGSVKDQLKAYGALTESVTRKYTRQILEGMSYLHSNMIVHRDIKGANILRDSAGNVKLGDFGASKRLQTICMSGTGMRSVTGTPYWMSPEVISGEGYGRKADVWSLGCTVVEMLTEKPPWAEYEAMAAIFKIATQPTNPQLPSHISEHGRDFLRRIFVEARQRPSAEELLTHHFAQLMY

SMILES	binding response (% of control)
O=C(NCc1ccccn1)c1c(O)c2c([nH]c1=O)CCCC2	107%
CCOC(=O)N1CCN(C(=O)c2n[nH]c(=O)c3ccccc23)CC1	100%
CCc1nnc(NC(=O)CCN(c2ccc(C)cc2)S(=O)(=O)c2ccccc2)s1	108%
COC(=O)C1=NN(c2ccccc2)C2C(=O)N(c3ccccc3OC)C(=O)C12 (stereo not given)	139% (active)
COc1cc(C2C(C(=O)Nc3ccc(F)cc3)=C(C)Nc3nc(CCCO)nn32)cc(OC)c1OC (stereo not given)	104%
COc1ccc(C(=O)NCC(=O)N/N=C/c2ccc([N+](=O)[O-])o2)cc1OC	133% (active)
CC(=O)Nc1cccc(OCC(=O)/C=C2\N(C)c3ccccc3C2(C)C)c1	62% [inhibitor] (active)
CN(C)CCOCCOc1ccc(Cl)c2ccccc12	78%
O=S(=O)(c1cccc(Cn2nnc(-c3ccc(F)cc3)n2)c1)N1CCOCC1	103%
CCc1nnc(SCc2cccc(F)c2)nc1CC	101%
Cc1ccc(C(=O)NC(=S)Nc2ccc3[nH]c(=O)[nH]c3c2)cc1C	145% (active)
CCOc1ccccc1C1C(C(=O)OC)=CN(C)C=C1C(=O)OC	102%
Cc1cc(C)cc(NC(=O)CN2C(=O)c3ccccc3C2=O)c1	97%
C[C@H]1CC[C@]2(O[C@@H](CCO)C[C@@H](O)[C@@H]2O)O1	96%
COc1ccc(-c2csc(Nc3ccc(O)cc3)n2)cc1	95%
Cc1ccc(CSc2nsc(C)c2C#N)cc1	103%
COc1ccc(/C=C/C(=O)OCC(=O)Nc2cccc(Oc3ccccc3)c2)c(OC)c1	106%
COc1cc(/C=N/NC(=O)Cc2ccccc2)cc(OC)c1OC	98%
CCCc1nnc(NC(=O)CCC(=O)NC2CC2)s1	96%
Cc1cc(OCC(=O)Nc2c(C)n(C)n(-c3ccccc3)c2=O)ccc1[N+](=O)[O-]	96%

SMILES	binding response (% of control)
COc1cccc(NC(=O)CN(C)C(=O)/C=C/c2cc(OC)ccc2OC)c1	151% (active)
COc1ccccc1CC(=O)Nc1ccc([N+](=O)[O-])cc1OC	139% (active)
COc1ccccc1CN1CCCC(N2CCN(c3ccc(F)cc3)CC2)C1 (stereo not given)	104%
CC(C)[C@H](NC(=O)N1CCn2c1nc1ccccc12)C(=O)NCCc1ccccc1	100%
Cc1cccn2c(=O)c(/C=C3\SC(=S)N(CC(C)C)C3=O)c(NCCCOC(C)C)nc12	66%
COc1ccc(Cl)cc1NC(=O)CNc1ccccc1F	104%
O=C(CN(C(=O)c1csnn1)c1ccc(Br)cc1)NC1CCCC1	101%
COc1cc(C2C3=C(CCCC3=O)OC3=C2C(=O)CCC3)ccc1OCC(=O)Nc1ccccc1	100%
O=C(O)CCCN1C(=O)c2ccccc2Sc2ncccc21	107%
CCCC(=O)N1c2ccccc2NC2=C(C(=O)CCC2)C1c1ccc(F)cc1 (stereo not given)	100%
O=C(Nc1ccc2oc(-c3ccc4ccccc4c3)nc2c1)c1cccs1	121%
CCC(=O)N1c2ccccc2NC2=C(C(=O)CCC2)C1c1ccco1 (stereo not given)	94%
O=C(Cc1ccccc1)NNS(=O)(=O)c1ccc([N+](=O)[O-])cc1	95%
CC1=NN(C(=O)CCc2ccccc2O)C(O)(C(F)(F)F)C1 (stereo not given)	90%
CC(=O)NCCNC(=O)c1cc(-c2cccc3ccccc23)nc2ccccc12	102%
Cc1cc(C)cc(C(=O)NC(=S)Nc2ccc3[nH]c(=O)[nH]c3c2)c1	105%
OCC[C@H]1C[C@H](O)[C@@H](O)[C@]2(CCCCO2)O1	100%
Cc1noc(C)c1S(=O)(=O)N(C)Cc1ccccc1	3% [inhibitor] (active)
Cc1occc(=O)c1OCc1c(Cl)cccc1Cl	102%
COC(=O)CCNC(=O)c1ccc2[nH]c(C)c(C)c2c1	102%

SMILES	binding response (% of control)
CC1(C)Cc2cccc(OCC(=O)N3CCN(c4ccc([N+](=O)[O-])cc4)CC3)c2O1	59% [inhibitor] (active)
CN(Cc1ccccc1Cl)C(=O)C1CCC(=O)N(CCc2cccc(F)c2)C1 (stereo not given)	102%
Cc1ccccc1NC(=O)N1CCCC1C(=O)NCc1ccccc1 (stereo not given)	114%
C=C1CCN([C@@H](Cc2ccccc2)C(=O)N2CCOCC2)S(=O)(=O)c2ccccc21	105%
COc1ccccc1CNC(=O)c1ccc(N(C)S(=O)(=O)c2ccc(C)cc2)cc1	96%
CN(CCc1ccccn1)C(=O)c1ccc(OC2CCN(CCc3ccccc3)CC2)cc1	98%
CC(C)CC(=O)NC(=S)Nc1cc(C(=O)O)ccc1Cl	132% (active)
COc1ccccc1N1CCN(c2nc(C)cc(=O)[nH]2)CC1	104%
CCc1ccnc(NC(=O)Nc2ccc(OCc3ccccc3)cc2)c1	104%
CCn1cc(S(=O)(=O)c2cccc(C)c2)c(=O)c2cc(F)c(N3CCN(C)CC3)cc21	101%
CSCCC(Nc1ccc(S(=O)(=O)N2CCOCC2)cc1[N+](=O)[O-])C(=O)OCC(=O)N(C(C)C)C(C)C (stereo not given)	98%
CC1(C)CC[C@]2(C(=O)O)CC[C@]3(C)C(=CCC4[C@@]5(C)CC[C@H](O)C(C)(C)C5[C@H](O)C[C@]43C)[C@@H]2C1 (stereo not given in full)	101%
CC(C)(C)NC(=O)Cn1cnc2cc([N+](=O)[O-])ccc2c1=O	95%
Cn1c2ccccc2c(=O)c2c(=O)n(Cc3ccco3)c(COc3ccccc3)nc21	130% (active)
O=C(Nc1ccc2c(c1)CCC2)c1ccc(Br)s1	86%
CCCCn1c(SCC(=O)NCCc2ccc(OC)c(OC)c2)nc2c1c(=O)n(C)c(=O)n2C	0% [inhibitor] (active)
CNC(=O)/C(=C\C=C\c1ccccc1)NC(=O)c1ccc([N+](=O)[O-])cc1	73% [inhibitor] (active)
O=C(OCc1cc2ccccc2[nH]c1=O)c1cccnc1	109%
CC1Cc2ccccc2N1C1=CC(=O)CC(C)(C)C1 (stereo not given)	100%
CCOc1ccc(NC(=O)Nc2cc(C)ccc2OC)cc1	71% [inhibitor] (active)
